In PubChem BioAssay (NCATS):
Results filed as inconclusive are left out. A call without a number means that no potency is given here. Active and inactive are the calls of the source. The call rests on the fitted dose curve; in most records, active means well fitted curve in the direction sought with a large enough effect; inconclusive means small, poorly fitted or top-dose-only effect, or another doubt; inactive means no such curve, though single readings can be large; an effect the other way counts as inactive or inconclusive.

How the values were obtained:
MKL-1 = assay: qHTS assay to identify novel small-molecules to repurpose for Merkel cell carcinoma treatment (AID 1296009); conditions: MCC and control cell lines, CellTiter-Glo viability, 72 h; series mostly up to 46 µM; further: nearly all actives have a fitted effect of over 60% in size
Summary of the method: (§1)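 Cell viability measured by CellTiter-Glo following 72 hr compound treatment at 37 degree celsius, with NPC and MIPE libraries tested in 8- and 11-point concentration series.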

MKL-2 = assay: as above; conditions: MCC and control cell lines, CellTiter-Glo viability, 72 h; series mostly up to 46 µM
Summary of the method: as §1

UISO = assay: as above; conditions: MCC and control cell lines, CellTiter-Glo viability, 72 h; series mostly up to 46 µM
Summary of the method: as §1

WaGa = assay: as above; conditions: MCC and control cell lines, CellTiter-Glo viability, 72 h; series mostly up to 46 µM
Summary of the method: as §1

C33A = assay: Primary qHTS to identify gynecologic anti-cancer compounds using libraries of approved drugs and bioactive compounds (AID 1345084); conditions: Gynecologic cancer cell panel viability, ATPlite luminescence, 48 h; series mostly up to 57.5 µM; further: nearly all actives have a fitted effect of over 55% in size
Summary of the method: (§2)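 Luminescence from the ATPlite ATP-monitoring reagent indicates viable cell number; lower signal means cytotoxicity. Cells received compound 16 h after seeding and were exposed for 48 h across five concentrations.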

CAOV3 = assay: as above; conditions: Gynecologic cancer cell panel viability, ATPlite luminescence, 48 h; series mostly up to 57.5 µM
Summary of the method: as §2

CASKI = assay: as above; conditions: Gynecologic cancer cell panel viability, ATPlite luminescence, 48 h; series mostly up to 57.5 µM
Summary of the method: as §2

Es-2 = assay: as above; conditions: Gynecologic cancer cell panel viability, ATPlite luminescence, 48 h; series mostly up to 57.5 µM
Summary of the method: as §2

HeLa = assay: as above; conditions: Gynecologic cancer cell panel viability, ATPlite luminescence, 48 h; series mostly up to 57.5 µM
Summary of the method: as §2
Potency means the concentration at half of the fitted maximal effect.

| SMILES | Potency (MKL-1) | Potency (MKL-2) | Potency (UISO) | Potency (WaGa) | Potency (C33A) | Potency (CAOV3) | Potency (CASKI) | Potency (Es-2) | Potency (HeLa) |
| --- | --- | --- | --- | --- | --- | --- | --- | --- | --- |
| COc1ccc2c(c1)c1c3n2CCN(C)C3=NCC1 | inactive | inactive | inactive | inactive | inactive | inactive | inactive | inactive | inactive |
| Cc1cc(C)cc(OCC2CNC(=O)O2)c1 (stereo not given) | inactive | inactive | inactive | inactive | inactive | inactive | inactive | inactive | inactive |
| CC1CCc2c(N3CCC(O)CC3)c(F)cc3c(=O)c(C(=O)O)cn1c23 (stereo not given) | inactive | inactive | inactive | inactive | inactive | inactive | inactive | inactive | inactive |
| Cc1nc(-c2ccc(Cl)cc2)oc1COC(C)(C)C(=O)O | inactive | inactive | inactive | inactive | inactive | inactive | inactive | inactive | inactive |
| CC(CNC1CCCCC1)OC(=O)c1ccccc1 (stereo not given) | inactive | inactive | inactive | inactive | inactive | inactive | inactive | inactive | inactive |
| CC(=O)O[C@]1(C(C)=O)CC[C@H]2[C@@H]3C=C(C)C4=CC(=O)CC[C@]4(C)[C@H]3CC[C@@]21C | inactive | inactive | inactive | inactive | inactive | inactive | inactive | inactive | inactive |
| Nc1ccc(C(=O)NCC(=O)O)cc1 | inactive | inactive | inactive | inactive | inactive | inactive | inactive | inactive | inactive |
| NC(=S)N/N=C/c1cccnc1 | inactive | inactive | inactive | inactive | inactive | inactive | inactive | inactive | inactive |
| CCCCCCCCCCC[C@@H](C[C@@H]1OC(=O)[C@H]1CCCCCC)OC(=O)[C@H](CC(C)C)NC=O | inactive | inactive | inactive | inactive | inactive | inactive | inactive | inactive | inactive |
| N[C@H](C(=O)O)[C@@H](O)c1ccc(O)c(O)c1 | inactive | inactive | inactive | inactive | inactive | inactive | inactive | inactive | inactive |
| CC(C(=O)O)c1cccc(Oc2ccccc2)c1 (stereo not given) | inactive | inactive | inactive | inactive | inactive | inactive | inactive | inactive | inactive |
| Cc1ccccc1OCC(O)CO (stereo not given) | inactive | inactive | inactive | inactive | inactive | inactive | inactive | inactive | inactive |
| CCNC(=O)/C=C/c1cccc(Br)c1 | inactive | inactive | inactive | inactive | inactive | inactive | inactive | inactive | inactive |
| NS(=O)(=O)Cc1noc2ccccc12 | inactive | inactive | inactive | inactive | inactive | inactive | inactive | inactive | inactive |
| Cc1cccc(C)c1NC(=O)c1ccccc1C(=O)O | inactive | inactive | inactive | inactive | inactive | inactive | inactive | inactive | inactive |
| CCN(CC)CCOC(=O)C1(c2ccccc2)CCCC1 | inactive | inactive | inactive | inactive | inactive | inactive | inactive | inactive | inactive |

| SMILES | Potency (MKL-1) | Potency (MKL-2) | Potency (UISO) | Potency (WaGa) | Potency (C33A) | Potency (CAOV3) | Potency (CASKI) | Potency (Es-2) | Potency (HeLa) |
| --- | --- | --- | --- | --- | --- | --- | --- | --- | --- |
| Cc1ccc(S(=O)(=O)NC(=O)NC2CCCC2)cc1 | inactive | inactive | inactive | inactive | inactive | inactive | inactive | inactive | inactive |
| CCCCN1C[C@H](O)[C@@H](O)[C@H](O)[C@H]1CO | inactive | inactive | inactive | inactive | inactive | inactive | inactive | inactive | inactive |
| CC1(C)OC[C@@H]2O[C@@]3(C(=O)O)OC(C)(C)O[C@H]3[C@@H]2O1 | inactive | inactive | inactive | inactive | inactive | – | inactive | inactive | inactive |
| C#C[C@]1(O)CC[C@H]2[C@@H]3CCC4=CC(=O)CC[C@@H]4[C@H]3CC[C@@]21CC | inactive | inactive | inactive | inactive | inactive | – | inactive | inactive | 3550 nM (active) |
| Cc1cc2c(OCC(CNC(C)(C)C)OC(=O)c3ccccc3)cccc2[nH]1 (stereo not given) | inactive | inactive | inactive | – | inactive | inactive | inactive | inactive | inactive |
| Cc1ccc(O)c([C@H](CCN(C(C)C)C(C)C)c2ccccc2)c1 | inactive | inactive | inactive | – | inactive | inactive | inactive | inactive | inactive |
| CCCCOC(=O)CC(CC(=O)OCCCC)(OC(C)=O)C(=O)OCCCC | inactive | inactive | inactive | inactive | inactive | – | inactive | inactive | inactive |
| CCN(CC)CCOC(=O)C(Cc1cccc2ccccc12)CC1CCCO1 (stereo not given) | inactive | inactive | inactive | inactive | inactive | – | – | inactive | inactive |
| O=C(O)CCc1nc2ccccc2[nH]1 | inactive | inactive | inactive | inactive | inactive | – | inactive | inactive | inactive |
| c1ccc(-c2nc[nH]c2-c2ccccc2)cc1 | inactive | inactive | inactive | inactive | – | inactive | inactive | inactive | inactive |
| CCOc1ccc(NC(C)=O)cc1 | inactive | inactive | inactive | inactive | inactive | – | inactive | inactive | inactive |
| C[C@H]1O[C@@H](O[C@H]2CC[C@@]3(C)[C@H](CC[C@@H]4[C@@H]3C[C@@H](O)[C@]3(C)[C@@H](C5=CC(=O)OC5)CC[C@]43O)C2)C[C@H](O)[C@@H]1O[C@H]1C[C@H](O)[C@H](O[C@H]2C[C@H](O)[C@H](O[C@@H]3O[C@H](CO)[C@@H](O)[C@H](O)[C@H]3O)[C@@H](C)O2)[C@@H](C)O1 | 531 nM (active) | 299 nM (active) | 299 nM (active) | – | 282 nM (active) | 501 nM (active) | 1580 nM (active) | 447 nM (active) | 355 nM (active) |
| O=C(O)C(Cc1cc(I)c(O)c(I)c1)c1ccccc1 (stereo not given) | inactive | inactive | inactive | inactive | inactive | – | inactive | inactive | inactive |
| CCCCCCCCCCCCCCC[C@H](O)[C@@H](N)CO | inactive | inactive | inactive | inactive | inactive | – | inactive | inactive | inactive |
| CCN1CCN(C(=O)N[C@@H](C(=O)N[C@@H]2C(=O)N3C(C(=O)O)=C(CSc4nnnn4C)CS[C@H]23)c2ccc(O)cc2)C(=O)C1=O | inactive | inactive | inactive | inactive | inactive | – | inactive | inactive | inactive |
